# Screening results deposited in PubChem by The Scripps Research Institute Molecular Screening Center.
# Compounds with a hit are over-represented: about 3.4% of the library has one in this group of screens.
# FBW7 activator: human FBW7 E3 ligase activation, primary screen | 0.13% of 650,000 active | Q969H0 | normalized activity (activation), % at 26.1 µM | AlphaScreen FBW7–phospho-cyclin E peptide binding, activator screen; in the data active = normalized activity above about 1.9%;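 also: purified mutant Fbw7 with reduced substrate affinity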
# MITF primary: inhibitors of human MITF. O75030. AlphaScreen MITF homodimerization, bead proximity signal. inhibition, % at 2.6 µM. 0.91% of 650,000 active. AID 1259374; in the data active = inhibition above about 50%;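 also: 0% = vehicle wells with protein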
# GPR151 activ: human GPR151 activation. Q8TDV0. activation, % at 11.2 µM. PathHunter beta-arrestin GPR151 cells, luminescence. 1% of 650,000 active; in the data active = activation above about 4.9%;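 also: 0% = median of compound wells and 100% = cells with positive control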
# Target sequence (Q8TDV0 whole entry, looked up): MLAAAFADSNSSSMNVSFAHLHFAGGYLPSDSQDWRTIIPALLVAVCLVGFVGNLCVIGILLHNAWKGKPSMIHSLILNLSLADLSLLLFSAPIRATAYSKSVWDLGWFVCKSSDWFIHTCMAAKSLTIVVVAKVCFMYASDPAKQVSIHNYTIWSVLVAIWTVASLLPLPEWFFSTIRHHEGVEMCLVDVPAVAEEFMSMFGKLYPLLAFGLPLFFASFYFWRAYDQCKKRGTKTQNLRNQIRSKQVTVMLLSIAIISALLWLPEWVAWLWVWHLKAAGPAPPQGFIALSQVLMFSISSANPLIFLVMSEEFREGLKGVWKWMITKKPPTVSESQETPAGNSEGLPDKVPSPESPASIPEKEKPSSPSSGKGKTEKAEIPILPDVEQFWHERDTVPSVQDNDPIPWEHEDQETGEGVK
# TEAD-YAP inh: TEAD-YAP interaction inhibition; HEK-TIYL cells, TEAD-Gal4/YAP UAS-luciferase luminescence; inhibition, % at 9.12 µM; 1.4% of 640,000 active; AID 1259422; in the data active = inhibition above about 32%;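 also: 0% = median of test compound wells and 100% = reference inhibitor wells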
# Numbers without * were called inactive.
SMILES,FBW7 activator,MITF primary,GPR151 activ,TEAD-YAP inh
Cc1ccsc1/C=N\NC(=O)c1n[nH]c2c1CCCC2,0.2,12.8,-8.7,82.2*
COC1=CC(=O)C=C(OC)C1=O,-0.1,4.6,0.6,55.4*
O=C(N/N=C/c1ccc(O)c(O)c1O)c1cccs1,-0.7,54.0*,-3.1,-44.3
Oc1ccc(CCNc2ccnc(Nc3ccncc3)n2)cc1,0.1,-17.9,-1.2,74.9*
COc1cc(NC(=O)c2cccc(-n3cc(Nc4nc5ccccc5[nH]4)cn3)c2)cc(OC)c1OC,0.4,7.8,1.0,33.7*
C/C(=N\Nc1cc(-c2ccccc2)nc(C)n1)c1ccc([N+](=O)[O-])cc1,0.1,14.8,-0.1,16.0
CC(C)(C)c1ccc(OCC(=O)Nc2ccncc2)c(Br)c1,-0.1,-6.8,0.7,34.1*
COc1ccc2sc(C)[n+](CC(=O)O)c2c1,-0.5,1.8,-0.3,1.7
c1ccc(-c2nc(NCc3nc4ccccc4[nH]3)c3ncn(-c4ccsc4)c3n2)cc1,0.0,7.0,-0.1,58.1*
COc1ccc(/C=C2\Oc3cc(OC(=O)c4cccnc4)ccc3C2=O)cc1,0.0,21.3,-0.3,41.1*
O=c1nc(N/N=C/c2c[nH]c3ccccc23)cn[nH]1,-0.5,-7.4,-4.6,58.4*
Cc1ccc(N2C(=N)S/C(=C\c3ccccc3OCC(=O)O)C2=O)cc1Cl,0.2,12.7,-0.7,12.8
COC(=O)c1ccc(CSCC(=O)c2cc(C)n(CC3CCCO3)c2C)cc1 (configuration not stated),-0.3,0.6,2.1,36.8*
Oc1cccc(-c2nc3ccccc3s2)c1,-0.2,-5.4,-4.4,92.1*
CN(C)S(=O)(=O)c1ccc2c(c1)CC(c1nc3ccc(-c4ccnc(N)n4)cc3[nH]1)CO2 (configuration not stated),0.2,1.7,0.1,10.5
CNC(=O)c1ccc(-c2cc(OC)c(OC)c(OC)c2)nc1N(C)C,-0.1,3.4,-0.8,1.8
CCOC(=O)C1CCN(Cc2cc(I)c(O)c(OC)c2)CC1,-0.1,47.8,1.0,9.4
OCc1cccc(-c2cnn3c(NCc4ccccn4)ccnc23)c1,-1.2,23.3,0.0,77.5*
C=CCn1c(SCC(=O)Nc2ccc(OCC)cc2)nc2sc(C)c(C)c2c1=O,-0.2,-1.4,-2.2,-18.2
CCc1ccc(CNC(=O)Cc2ccc(NC(=O)C3=C(C)OCCS3)cc2)cc1,0.0,3.5,1.4,35.3*
O=C(C1CC1)N1CCN(c2cccc(Cl)c2)CC1,0.2,22.4,-0.2,-0.9
Cc1ccc(-n2ncc3c(N4CCCC4)ncnc32)cc1,0.3,-8.7,-2.0,48.0*
O=C(CSc1nnc(-c2cccnc2)o1)c1cccs1,0.0,4.5,0.8,-5.3
O=c1c(CN2CCc3ccccc3C2)coc2ccccc12,-0.1,30.7,0.6,34.0*
Cc1nc2cc(NC(=O)c3ccc(S(=O)(=O)N4CCCCC4C)cc3)ccc2s1 (configuration not stated),0.0,-7.3,0.2,12.6
SMILES,FBW7 activator,MITF primary,GPR151 activ,TEAD-YAP inh
COc1ccc(CCn2c(-c3ccc(C4CCCCC4)cc3)csc2=Nc2cccc(C(F)(F)F)c2)cc1,0.0,-3.2,-0.5,-7.9
COc1ccc(-n2c(=S)[nH]c3cc(C(=O)Nc4cccc(C)c4)ccc3c2=O)c(OC)c1,-0.1,7.8,1.7,47.8*
COc1ccc(C(=O)Cn2ccsc2=N)cc1,0.2,-5.1,-1.7,-52.5
c1ccc(OCCNc2ncnc3nc(-c4ccc(N5CCOCC5)nc4)[nH]c23)cc1,10.9*,-2.8,-1.1,-19.0
O=C(CCN1C(=O)c2ccc([N+](=O)[O-])cc2C1=O)Nc1cc(Cl)ccc1O,-0.2,3.8,0.3,1.7
Cc1nnc(SCC(=O)Nc2cccc([N+](=O)[O-])c2)[nH]c1=O,0.2,12.5,0.5,7.7
Nc1cc(=O)[nH]c(SCc2ccccc2CSc2nc(N)cc(=O)[nH]2)n1,0.2,3.8,0.7,-1.5
CC(=O)Nc1ccc(Nc2nc3ccccc3n3nnnc23)cc1,-0.1,4.6,0.0,37.7*
COc1cccc(C(=O)COc2cccc(N3C(=O)C4C5C=CC(C6CC56)C4C3=O)c2)c1 (configuration not stated),0.2,10.1,-0.1,25.6
C[N+]12CCCCC1[C@@H](CCCC#N)CCC2 (some centres not stated),0.0,7.2,0.1,0.7
CC(=N/O)/C(C)=N\NC(=O)c1ccccn1,0.1,4.2,-5.1,44.6*
Cc1ccc2nc(NC(=S)NC(=O)c3ccco3)sc2c1,0.0,3.7,0.5,-70.8
Cc1cc(S(=O)(=O)Nc2cccc(C(=O)O)c2)ccc1Cl,0.0,11.9,-1.9,7.4
CCN(CC)c1ccc(N/C(N)=N/c2nc(C)cc(C)n2)cc1 (tested in a mixture with another compound),-0.2,16.5,1.4,57.6*
O=C(Nc1ccc(Sc2nc3ccccc3s2)c(Cl)c1)c1cc([N+](=O)[O-])ccc1Cl,0.0,11.1,-0.5,32.1*
Cc1ccc(NC(=O)CN(c2ccc(Br)c(C)c2)S(C)(=O)=O)cc1,0.1,8.5,1.6,-3.1
CC(C)(C)NC(=O)/C(=C/c1ccc(Cl)cc1)NC(=O)c1ccc([N+](=O)[O-])cc1,0.0,18.8,1.0,5.7
COc1ccc(CCC(=O)N2CCC3(CC2)OCc2ccccc2O3)cc1OC,-0.1,7.8,-0.6,40.4*
Cc1ccc(N2C(=O)/C(=C/c3ccc(Cl)cc3)C=C2c2ccccc2)c(C)c1,0.3,21.9,1.5,-6.5
O=C(NC12CC3CC(CC(C3)C1)C2)c1cc([N+](=O)[O-])ccc1Cl,-0.1,10.6,-0.7,19.6
CS(=O)(=O)N(CC(N)=O)c1ccc(Cl)cc1Cl,0.6,9.3,-2.2,3.8
O=C(N/N=C/c1c(O)ccc2ccccc12)c1ccc(=O)[nH]n1,-0.8,67.8*,0.2,86.2*
COc1ccc(OC)c(NS(=O)(=O)c2ccc3[nH]c4c(c3c2)CCCC4)c1,-0.1,-2.1,2.0,35.4*
O=C1OC(c2cccs2)=N/C1=C\c1cccc(Br)c1,-0.1,-4.9,0.3,-1.3
CN(Cc1n[nH]c(=O)[nH]1)Cc1ccccc1OCC(O)CN1CCc2ccccc2C1 (configuration not stated),-0.1,-12.0,-2.2,-7.1
Cc1ccc(Nc2nc(-c3c(C)nc4ncccn34)cs2)c(C)c1,-0.1,12.2,-0.5,51.9*
c1ccc2c(c1)CCN(c1nc(NC3CC3)c3ncn(-c4ccsc4)c3n1)C2,0.0,-1.4,1.8,25.1
COc1ccc(-c2ocnc2C(=O)Nc2ccc(CN3CCCC3)cc2)cc1,0.0,-4.8,-0.4,21.3
Cc1nc2ccccn2c1C(=O)N/N=C/c1c(O)ccc2ccccc12,-1.3,30.0,-1.4,71.2*
